Tau ThT inhib: inhibitors of human tau fibril formation, thioflavin T binding | Potency, µM (titrated, usually from 57.4 µM), for inactives: at the highest dose activity, negative = inhibition, actives largely listed as inhibitors | recombinant tau K18 P301L, heparin-induced fibrillization, ThT fluorescence | 270,000 compounds, 2.1% hits | P10636 | AID 1460; note: potency is the fitted concentration of half-maximal effect; nearly all actives have a fitted effect of over 55% in size
Target sequence (P10636 561-689 P618L limits assumed): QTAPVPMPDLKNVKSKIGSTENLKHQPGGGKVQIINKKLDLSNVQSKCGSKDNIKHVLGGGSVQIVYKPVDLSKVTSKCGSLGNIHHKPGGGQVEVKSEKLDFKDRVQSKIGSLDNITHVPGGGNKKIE
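Aggregation was driven by heparin (20 uM final) acting on recombinant tau […] bearing P301L in 100 mM sodium acetate pH 7; fibrils were detected with Thioflavin T.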
Tau fluor cs: counter-screen for tau fibril formation inhibitors | Potency, µM (titrated, usually from 57.7 µM), without a hit: top-dose activity change, negative = decrease | 280,000 compounds, 0.93% hits | AID 1463 | tau K18 P301L (four-repeat tau fragment) Alexa594 fluorescence, heparin fibrillization; note: potency is the fitted concentration of half-maximal effect; nearly all actives have a fitted effect of over 55% in size
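Human K18 P301L tau (15 uM unlabeled plus 0.24 uM Alexa 594-labeled, final) in 100 mM sodium acetate pH 7 was mixed with compound and 20 uM heparin and incubated 6 hr at 37 C.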
Tau FP inhib: blocks human tau fibril formation measured by polarization. P10636. K18 P301L tau heparin fibrillization, Alexa594 FP, 6 h. AID 1468. 280,000 compounds, 0.39% hits. Potency, µM (top dose mostly 57.7 µM), without a hit: top-dose activity, negative = inhibition, usual class: inhibitors; note: potency is the fitted concentration of half-maximal effect; nearly all actives have a fitted effect of over 55% in size
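Human K18 P301L fragment (15 uM unlabeled plus 0.24 uM Alexa 594-labeled) in 100 mM sodium acetate pH 7 with compound, aggregation induced by 20 uM heparin for 6 hr at 37 C. ThT (30 uM) added for 1 hr, then Alexa 594 FP read.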
FBPA coupling cs: counter-screen for Giardia aldolase inhibitors: coupling enzyme system | coupling enzyme system counterscreen, AmpLite Red fluorescence | activity change, negative = inhibition, % at 58.2 µM, hits read low | 290,000 compounds, 0.67% hits; in the data active = activity change below about -30%
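Fluorescence at 525 nm excitation and 598 nm emission measured inhibition of the coupled detection system without aldolase. Compounds (at 57.5 uM final) were preincubated 10 min at room temperature with coupling enzyme reagent before a 20 min substrate/AmpLite Red step.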
Active calls of the source: *; ? = inconclusive; . = no result given; [ ] = another dose, or the depositor's remark. Rows were chosen to be rich in hits. Some 2.7% of all compounds tested hit in one or more screens of this group. Unless noted, calls come from the whole dose curve; as a rule, active = well fitted curve in the direction sought with a large enough effect; inconclusive = small, poorly fitted or top-dose-only effect, or another doubt; inactive = no such curve, though single readings can be large; an effect the other way counts as inactive or inconclusive. % is set by controls: 0 for no effect and ±100 for the full control effect.

SMILES | Tau ThT inhib | Tau fluor cs | Tau FP inhib | FBPA coupling cs
Cc1cccc(N=Nc2cnc(N)s2)c1 | 5µM* | ? | 5% | -3
CCOC(=O)N1CCc2c(sc(NCc3ccc(N(C)C)cc3)c2C(=O)Nc2ccccc2OCC)C1 | ? | ? | 7% | .
Cc1cc(O)ccc1Nc1nc2ccccc2nc1Nc1ccc(O)cc1C | 14µM* | 13µM*[quencher] | ? | -21
Cc1nc(-n2nc(C)c(Cc3ccccc3Cl)c2C)sc1C(=O)N1CCCCC1C (stereo not drawn) | -10% | 3% | 15% | .
Cc1ccc(/C=C/C(=O)Nc2ccc(S(N)(=O)=O)cc2)o1 | ? | -12% | -9% | 1
O=[N+]([O-])c1ccccc1/C=N/N1CCN(c2ccc(Cl)cc2)CC1 | 11µM* | ? | 5% | -2
CCN(CC)c1ccc(NC(=O)c2ccc3c(c2)c(C)c(C)n3C)cc1 | 4µM* | ? | 12% | 0
O=[N+]([O-])c1ccc(N2CCCC2)cc1N1CCCC1 | 18µM* | -18% | 0% | -2
COc1ccc(Cc2nc3ccc(C(=O)NCCc4ccc(OC)c(OC)c4)cc3o2)cc1 | ? | -20% | 2% | .
Cc1cc2nc3ccc(=[N+](C)C)cc-3sc2cc1N | 1.1µM* | ? | 8.9µM* | -42*
Oc1ccc(-c2nc3ncccn3c2Nc2ccc3c(c2)OCO3)cc1 | ? | ? | 9% | -1
CCCOC(=O)c1ccc(Oc2cn[nH]c2-c2ccc(O)cc2O)cc1 | ? | 5µM*[quencher] | ? | 2
Cn1c(N/N=C/c2ccccc2)nc2sc3c(c2c1=O)CCC3 | ? | 18µM*[quencher] | 6% | -4
COc1cc2[nH]c(Cl)c([N+](=O)[O-])c2cc1OC | 14µM* | ? | ? | -48*
CCOC(=O)N1CCC(NC(=O)c2oc3c(c2C)-c2[nH]ncc2CC3)CC1 | ? | -15% | 5% | -41*
Oc1ccc(N2CCN(C(=S)NCCc3ccccc3)CC2)cc1 | 14µM* | -27% | 13% | -1
O=C(c1ccncc1)N1CCC2(CCCN(Cc3nccs3)C2)CC1 | . | . | . | 1
Cc1ccc(-c2cn3cccc(C)c3n2)cc1 | -15% | -13% | -2% | -2
COC(=O)c1c(C)sc(-c2c(-c3ccc(F)cc3)[nH]c3[nH]c(=O)[nH]c(=O)c23)c1O | ? | 10µM*[quencher] | 6% | .
COc1ccc(/C=N/NC(=O)Cc2csc(Nc3cccc(C(F)(F)F)c3)n2)cc1C | ? | 18µM*[quencher] | ? | -1
Cc1cc(C)cc(Nc2cc(C(=O)NCCCN(Cc3ccccc3)C(C)C)c3ccccc3n2)c1 | -16% | 2.8µM*[quencher] | ? | .
Cc1ccc(C(=O)Nc2cccc(O)c2)cc1S(=O)(=O)N1CCCCCC1 | 8% | -25% | ? | 0
Cc1cc(C)c(NC(=O)CSc2nc3nc(C)cc(C)n3n2)c(C)c1 | -12% | -20% | -13% | .
Cc1nnc2n(C3CCCCC3)c(=O)c3c4c(sc3n12)CCC4 | 13µM* | 14µM*[quencher] | 6% | -1
COc1ccccc1NS(=O)(=O)c1cc(NC(=O)c2[nH]c(C)c(C(C)=O)c2C)ccc1N1CCOCC1 | -12% | 13µM*[quencher] | ? | 0
SMILES | Tau ThT inhib | Tau fluor cs | Tau FP inhib | FBPA coupling cs
CCOc1ccc(-c2nnc(SCC(=O)NCc3ccc(Cl)cc3)o2)cc1 | 5% | -4% | -10% | .
O=C(CNc1ccc2c(c1)OCO2)N/N=C\c1cn(Cc2ccccc2)c2ccccc12 | ? | 10µM*[quencher] | 2% | 0
O=[N+]([O-])c1ccc(N2CCN(C(=S)NC3CCCCC3)CC2)cc1 | 10µM* | ? | 0% | .
COC(=O)C1=C(C)N(Cc2ccco2)C(=O)/C1=C\c1ccc(N(C)C)cc1 | 7% | 4% | -7% | 2
COc1ccc(CC(=O)N/N=C(\C)c2cccnc2)cc1 | . | . | . | 1
C=CCn1c(SCC(=O)NCCOC)nc2scc(-c3ccco3)c2c1=O | 22µM* | -17% | 16µM* | -1
CCOC(=O)c1c(NC(=O)C(C)Sc2cn(CCNC(=O)c3ccccc3OC)c3ccccc23)sc2c1CCC2 (stereo not drawn) | ? | -11% | 5% | .
O=C(Nc1ccccc1)c1cc2c(-c3ccccc3)nn(-c3ccccc3)c2s1 | -1% | ? | 20µM* | .
O=[N+]([O-])c1ccc(O)c(C=Nc2ccc3oc(Cc4ccc(Cl)cc4)nc3c2)c1 | ? | ? | -12% | -35*
Cc1[nH]n(-c2ccccc2)c(=O)c1N=Nc1ccccc1 | ? | -6% | 2% | 0
COc1ccc2c(c1)O[C@@H](c1cccc(C(F)(F)F)c1)[C@H](OC(=O)NS(=O)(=O)c1ccc(F)cc1)C2=O | 1% | -1% | 5% | 0

Screening results from PubChem.
